Measurements taken from PubChem BioAssay AID624330 (Southern Research Specialized Biocontainment Screening …, 2012).
Screen size: about 340,000 compounds; about 2,100 (0.62%) were called active.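 Rule for the calls: active = first-screen hits whose inhibition reached a set limit at any dose in the follow-up dose series; inconclusive = inhibition above the set first-screen limit but never retested; inactive = the rest.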 A selection follows. Entries with a potency or affinity are not part of this list.

What follows are compounds tested against Rac GTPase-activating protein 1 (Homo sapiens) (UniProt Q9H0H5) (assay: MgcRacGAP GTPase-activating activity inhibitors, confirmation, biochemical, ADP Hunter fluorescence, primary and confirmatory (AID 624330;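 note: fluorescence reports GDP produced by GAP-driven GTP hydrolysis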)). Conditions: MgcRacGAP-stimulated Rac1 GTP hydrolysis, at 30 µM, hits give high values, GST-tagged Rac1 F28L mutant substrate.
Chain of Rac GTPase-activating protein 1 (Homo sapiens) (Q9H0H5 whole entry, looked up): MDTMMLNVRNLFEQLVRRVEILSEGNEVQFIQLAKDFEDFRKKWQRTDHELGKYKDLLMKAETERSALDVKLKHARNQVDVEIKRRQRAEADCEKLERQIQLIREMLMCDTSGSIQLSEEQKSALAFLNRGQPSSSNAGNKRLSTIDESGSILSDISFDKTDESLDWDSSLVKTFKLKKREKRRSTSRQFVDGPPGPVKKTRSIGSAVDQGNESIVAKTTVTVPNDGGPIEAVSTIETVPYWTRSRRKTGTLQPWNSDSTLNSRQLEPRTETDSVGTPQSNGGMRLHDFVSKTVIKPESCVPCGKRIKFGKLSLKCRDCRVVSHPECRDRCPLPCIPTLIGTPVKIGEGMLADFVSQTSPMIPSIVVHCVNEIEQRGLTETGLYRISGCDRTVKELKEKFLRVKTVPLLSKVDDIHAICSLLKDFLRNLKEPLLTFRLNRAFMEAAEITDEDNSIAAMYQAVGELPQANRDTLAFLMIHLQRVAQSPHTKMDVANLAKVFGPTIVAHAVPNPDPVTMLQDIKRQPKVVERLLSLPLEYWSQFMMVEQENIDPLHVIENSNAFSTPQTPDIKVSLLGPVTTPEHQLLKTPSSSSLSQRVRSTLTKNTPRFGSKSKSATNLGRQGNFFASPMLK

inhibition, inactive:
CCCCNC(=O)CSc1nc2ccccc2n1S(=O)(=O)c1ccc(Br)cc1 2.01%
S=c1[nH]nc(-c2cc(-c3ccccc3)n[nH]2)n1/N=C/c1cccs1 16.3%
Cc1ccc(-c2n[nH]c(=S)n2/N=C/c2sccc2C)cc1 5.68%
Cc1n[nH]c(=O)n(N=Cc2cccs2)c1=O 7.77%
Cc1cc(C)n(/N=C/c2cccc(O)c2)c(=O)c1C(N)=O 10.6%
O=[N+]([O-])c1ccccc1/C=N/n1c(C(F)(F)F)n[nH]c1=S 16.4%
Nc1nnnn1/N=C/c1cccc(O)c1 5.38%
Cc1ccsc1/C=N/n1c(-c2cc(-c3ccccc3)n[nH]2)n[nH]c1=S 11.8%
O=[N+]([O-])c1ccccc1/C=N/n1c(-c2ccccc2)n[nH]c1=S 16.3%
C#CCOCCOCCOCCNc1nc(N2CCN(C(=O)[C@H](CCCCN)n3cc(CN)nn3)CC2)nc(N2CCN(C(=O)[C@H](CCCN=C(N)N)n3cc(C(N)[C@H](C)CC)nn3)CC2)n1 (stereo partly specified) 7.55%
C/C(=N/OC(=O)c1ccccc1Br)c1ccc(C)cc1 6.4%
O=C(CN1CCCCCC1)Nc1cc([N+](=O)[O-])ccc1Cl 5.34%
Cc1cnc(NC(=O)c2cccc(S(=O)(=O)N3CCOCC3)c2)s1 1.86%
O=C(CCCOc1ccc(Cl)cc1Cl)N/N=C/c1ccc(Cl)cc1 10.9%
O=C1CC2(CCN(C(=O)c3ccccc3[N+](=O)[O-])CC2)Oc2ccccc21 -0.23%
CCOC(=O)c1ccc(N2C(=O)[C@@H](c3ccccc3)[C@H]2c2ccccc2)cc1 -2.09%
S=c1[nH]nc(-c2ccccn2)n1/N=C/c1ccc(Br)s1 18.4%
S=c1[nH]nc(-c2cc(-c3ccccc3)n[nH]2)n1/N=C/c1ccc(Br)s1 20.5%
CCCOc1cccc(/C=N/NC(=O)c2csc(C)c2C)c1 4.91%
CCOC(=O)N1CCN(CCc2ccccc2)CC1 7.1%
CC(C)[C@H](NC(=O)c1ccc(Cl)cc1)C(=O)Nc1cccc(S(=O)(=O)N2CCOCC2)c1 12.2%
O=C1ON=C(c2ccccc2)/C1=C/c1ccccc1 5.86%
CCOc1cc(/C=C2\C(=O)ON=C2c2ccccc2)ccc1OC 24.3%
COc1ccc(/C=C2/C(=O)ON=C2c2ccccc2)cc1OC 15.4%
CCOc1cc(/C=C2/C(=O)ON=C2C)cc(Br)c1O 29.1%
COc1ccc(/C=C2\C(=O)ON=C2c2ccccc2)cc1OC 16.1%
O=C1ON=C(c2ccccc2)/C1=C/c1ccc(O)cc1 27.7%
CN(C)c1cccc(NC(=O)CCc2ccccc2)c1 2.65%
C[C@H](CO)N1C[C@H](C)[C@H](CN(C)C(=O)CCC(F)(F)F)OCc2cnnn2CCCC1=O 6.43%
C=CCSc1nnc(-c2ccncc2)n1-c1ccc(OCC)cc1 6.74%
CC1CCN(S(=O)(=O)c2ccc(C(=O)NCc3cccnc3)cc2)CC1 -0.6%
C/C(CC(=O)Nc1cccc2c1CCCC2)=N\NC(=O)c1ccccc1N 5.83%
CC(C)(C)CC(=O)Nc1nnc(SCC(=O)NC2CCCC2)s1 4.93%
CC(C)OC(=O)c1c(NC(=O)c2cnn3c2NC(c2ccccc2)CC3C(F)(F)F)sc2c1CCCC2 (stereo unspecified) 10.2%
O=C(Nc1c2c(nc3ccccc13)CCCC2)c1ccccc1Cl 2.57%
O=C(CCCCCl)Nc1c2c(nc3ccccc13)CCC2 0.44%
Cc1ccccc1C(=O)Nc1c2c(nc3ccccc13)CCCC2 10.8%
CCCCCC(=O)Nc1c2c(nc3ccccc13)CCC2 8.1%
CCN1CCN(c2ccc(NC(=O)c3ccc(OC)c(S(=O)(=O)N4CCCC4)c3)cc2)CC1 4.33%
CC(C)N1CCN(Cc2coc3ccccc3c2=O)CC1CCO (stereo unspecified) 10.3%
O=C(CSc1nc(=O)n2ccccc2n1)NCCc1ccccc1 4.62%
NC(=O)CC(NC(=O)c1cccc(Br)c1)c1ccc(N2CCN(c3ccccn3)CC2)c([N+](=O)[O-])c1 (stereo unspecified) 5.09%
COc1ccccc1/C=C/C(=O)c1cc(Br)ccc1OC(=O)c1ccco1 8.54%
CC(C)CC(O)(CC(C)C)C(=O)NNc1ccccc1 11.2%
CCOC(=O)c1nc(Nc2ccc(C)cc2)c2ccccc2n1 4.57%
CCOC(=O)c1nc(Nc2ccccc2)c2ccccc2n1 -2.22%
CCN(CC(=O)Nc1ccccc1OC)C(=O)COc1ccc(C#N)cc1 2.59%
COc1ccccc1CN(C)CC(=O)Nc1ccc(Cl)cc1C(F)(F)F 18.9%
COc1ccc(CN(C)CC(=O)Nc2ccccc2C(F)(F)F)c(OC)c1 24.5%
COc1ccc(CCN=C(N)NS(=O)(=O)c2ccc(F)cc2)cc1OC 7.56%
CCC(=O)NC(=S)Nc1ccc(NC(=O)c2cccnc2)cc1 -1.6%
Cc1cc2ccccc2n2c(SCC(=O)NCc3cccs3)nnc12 -2.11%
C[C@H](CO)N1C[C@H](C)[C@@H](CN(C)S(=O)(=O)c2cccc(C#N)c2)OCc2cn(nn2)CCCC1=O 13.9%
NS(=O)(=O)c1ccc(-c2ccc(/C=C3\C(=O)Nc4cc(Cl)ccc43)o2)cc1 6.45%
NS(=O)(=O)c1ccc(-c2ccc(C=C3C(=O)c4ccccc4C3=O)o2)cc1 2.34%
CSc1ccccc1NC(=O)C1CCCN(S(C)(=O)=O)C1 (stereo unspecified) -1.03%
C=CCNC(=S)Nc1ccc(Cl)cc1 3.44%
C=CCNC(=S)Nc1cccc(NC(=S)NCC=C)c1 6.56%
CCCCn1c(CCNC(=O)c2cccs2)nc2ccccc21 -1.35%
COc1ccc(/C=N/NC(=O)c2ccc(N3CCCC3=O)cc2)cc1 7.42%
COc1cccc(/C=N/NC(=O)c2ccc(N3CCCC3=O)cc2)c1 7.68%
COc1ccc(O)c(/C=N/NC(=O)c2cccc(N3CCCC3=O)c2)c1 3.65%
COc1cccc(/C=N/NC(=O)c2cccc(N3CCCC3=O)c2)c1 4.11%
CCN(CCO)C(=O)CC1C(=O)NCCN1Cc1c(F)cccc1Cl (stereo unspecified) 9.19%
CN(Cc1cccc(F)c1)C(=O)CSc1nnc(C2CC2)n1C1CC1 7.8%
CCOc1cc(C(=O)NCC(C)CN(C)C)cc(OCC)c1OCC (stereo unspecified) 1.39%
Cc1ccc(NS(=O)(=O)c2ccc(C)c(NC(=O)c3ccc(S(=O)(=O)N4CCCCCC4)cc3)c2)c(C)c1 11.6%
COc1ccc(CN2CCN(CC(=O)Nc3ccccc3C(=O)NC3CC3)CC2)cc1F 6.52%
CCCN(CCO)Cc1ccc2ccccc2c1 3.4%
CN(C)C(=O)CCc1ccc2c3c([nH]c2c1)[C@]1(C)[C@@H](C(=O)N2CCCCC2)C[C@H](CC(=O)NCc2cccc(C(F)(F)F)c2)C(=O)N1CC3 4.55%
CCOC(=O)CSC1=NC(=O)/C(=C/c2ccc(OC)cc2)S1 16.1%
CCOC(=O)CSC1=NC(=O)/C(=C/c2ccc(Br)cc2)S1 19.4%
CCN1C[C@@H]2[C@@H]3C(=O)N(Cc4ccccc4)C(=O)[C@@H]3[C@](Cc3ccccc3)(C1=O)N2C(=O)c1ccc(Cl)cc1 6.26%
COc1ccc(C(=O)CC(=O)C(=O)Nc2ccc(OC)c(Cl)c2)cc1 5.32%
CN(C(=O)CCc1nc(-c2ccccc2F)no1)c1ccccc1 -0.78%
N#CC(C#N)=C1C=CC=CN1/C(=C\c1ccco1)C(=O)c1ccccc1 16.7%
N#CC(C#N)=C1C=CC=CN1/C(=C\c1ccccc1Cl)C(=O)c1ccccc1 17.8%
N#CC(C#N)=C1C=CC=CN1/C(=C\c1ccco1)C(=O)c1ccc(-c2ccccc2)cc1 15.6%
COc1ccc(C(=O)/C(=C\c2ccco2)N2C=CC=CC2=C(C#N)C#N)cc1 4.05%
CCCCN(C(=O)c1cc(CN2C(=O)c3ccccc3C2=O)ccc1OC)c1c(N)n(CC(C)C)c(=O)[nH]c1=O 3.78%
O=C(Nc1cccc(Cl)c1Cl)C1CCN(c2ncccn2)CC1 7.84%
CCOC(=O)C(Cc1ccccc1)C(=O)Nc1ccc(NC(=O)C(Cc2ccccc2)C(=O)OCC)cc1 (stereo unspecified) 4.48%
CC(=O)c1cccc(NC(=O)CSC(=O)c2ccccc2)c1 7.67%
CCN(CC)c1ccc(/C=N/NC(=O)Nc2ccccc2)cc1 28.4%
NC(=O)c1ccc(NC(=O)CSC(=O)c2ccccc2)cc1 8.91%
CCCCc1ccc(NC(=O)C2CCCC2)cc1 -0.66%
CCN(CC)c1ccc(NC(=S)NC(=O)C2CCC2)cc1 18%
CCOC(=O)C(Cc1ccccc1)C(=O)Nc1cccc(C)c1 (stereo unspecified) 1.33%
CCN(CC)c1ccc(NC(=O)Nc2ccc(C(C)=O)cc2)cc1 10.2%
COC(=O)c1cc(OC)c(OC)cc1NC(=O)CCCCCN1C(=O)CCC1=O 5.93%
COc1ccc(CCC(=O)Nc2ccc(Cn3ccnc3)cc2)cc1 6.46%
